# Experimental data published in the supplement of paper PMC8728848.
# The entries come from a sample that favours the strongest signals as a whole.
# B1: SfaEH (Escherichia coli), Q1RDG5 (protein)
# chain: LLCRNNQTGQVFNSGDTSFRVNVSPVVQYDKSISVLDLSQLVSCQNEDSTGQNYDYLKILKGSGFSPALDTKTYGRLDFTSRPTGYARQLPLQFDLQVTEAFYQYGVWKPFPAKLYLYPAPGVFGKVINNGDLLATLYVNKFSTKGQEAGERNFTWRFYATNDVYIQTGTCRVSSNNVKVDLPSYPGGPVTVPLTVRCDQTQSVSYTLSGPVTGSGNTVFANTAASGSGGVGIQLSDNVGPVPAGQPRSLGQVGSSPVSLGLKASYALTGQASPTPGAVQSVINVTFSYN
# Tests used:
# Test in all cases: glycan array binding signal (z-score within array); higher = stronger binding
# Settings in all cases: glycan notation: IUPAC condensed, linker removed
# [1] = biological target: Fuc(a1-2)Gal
# Summary of the method: (§1)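 The Consortium for Functional Glycomics database supplied 3228 glycan arrays, of which those lacking an available protein sequence were dropped. The binding signal, a within-array Z-score, was averaged across arrays of the same protein sequence and across linkers. Negative scores can be read as non-binding.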
# [2] = biological target: Fuc(a1-2)Gal(b1-3)GalNAc(b1-4)[Neu5Ac(a2-3)]Gal(b1-4)Glc
# Summary of the method: as §1
# [3] = biological target: Fuc(a1-2)Gal(b1-3)[Fuc(a1-4)]GlcNAc(b1-2)Man(a1-3)[Fuc(a1-2)Gal(b1-3)[Fuc(a1-4)]GlcNAc(b1-2)Man(a1-6)]Man(b1-4)GlcNAc(b1-4)[Fuc(a1-6)]GlcNAc(b1-4)[Fuc(a1-6)]GlcNAc
# Summary of the method: as §1
# [4] = biological target: Fuc(a1-2)Gal(b1-4)GlcNAc(b1-2)Man(a1-3)[Fuc(a1-2)Gal(b1-4)GlcNAc(b1-2)Man(a1-6)]Man(b1-4)GlcNAc(b1-4)[Fuc(a1-6)]GlcNAc
# Summary of the method: as §1
# [5] = biological target: Fuc(a1-2)Gal(b1-4)[Fuc(a1-3)]GlcNAc(b1-3)Gal(b1-4)[Fuc(a1-3)]GlcNAc(b1-3)Gal(b1-4)[Fuc(a1-3)]GlcNAc
# Summary of the method: as §1
# [6] = biological target: Fuc(a1-2)[Gal(a1-3)]Gal(b1-4)GlcNAc(b1-2)Man(a1-3)[Fuc(a1-2)[Gal(a1-3)]Gal(b1-4)GlcNAc(b1-2)Man(a1-6)]Man(b1-4)GlcNAc(b1-4)GlcNAc
# Summary of the method: as §1
# [7] = biological target: Fuc(a1-2)[Gal(a1-4)]Gal(b1-4)GlcNAc
# Summary of the method: as §1
# [8] = biological target: Fuc(a1-3)[Gal(b1-4)]GlcNAc
# Summary of the method: as §1
# [9] = biological target: Gal(b1-3)GalNAc(a1-3)[Fuc(a1-2)]Gal(b1-4)Glc
# Summary of the method: as §1
# [10] = biological target: Gal(b1-3)GlcNAc(a1-3)Gal(b1-4)GlcNAc
# Summary of the method: as §1
# [11] = biological target: Gal(b1-3)GlcNAc(b1-3)Gal(b1-4)GlcNAc(b1-3)Gal(b1-4)GlcNAc(b1-2)[Gal(b1-3)GlcNAc(b1-3)Gal(b1-4)GlcNAc(b1-3)Gal(b1-4)GlcNAc(b1-6)]Man(a1-6)[Gal(b1-3)GlcNAc(b1-3)Gal(b1-4)GlcNAc(b1-3)Gal(b1-4)GlcNAc(b1-2)Man(a1-3)]Man(b1-4)GlcNAc(b1-4)[Fuc(a1-6)]GlcNAc
# Summary of the method: as §1
# [12] = biological target: Gal(b1-3)[Fuc(a1-4)]GlcNAc(b1-3)Gal(b1-3)[Fuc(a1-4)]GlcNAc
# Summary of the method: as §1
# [13] = biological target: Gal(b1-3)[Neu5Ac(a2-6)]GlcNAc(b1-4)Gal(b1-4)Glc
# Summary of the method: as §1
# [14] = biological target: Gal(b1-4)GlcNAc(b1-2)[Gal(b1-4)GlcNAc(b1-4)]Man(a1-3)[GlcNAc(b1-4)][Gal(b1-4)GlcNAc(b1-2)[Gal(b1-4)GlcNAc(b1-6)]Man(a1-6)]Man(b1-4)GlcNAc(b1-4)GlcNAc
# Summary of the method: as §1
# [15] = biological target: Gal(b1-4)GlcNAc(b1-3)Gal(b1-3)GlcNAc
# Summary of the method: as §1
# [16] = biological target: Gal(b1-4)GlcNAc(b1-3)Gal(b1-4)GlcNAc(b1-3)Gal(b1-4)GlcNAc
# Summary of the method: as §1
# [17] = biological target: Gal(b1-4)GlcNAc(b1-3)Gal(b1-4)GlcNAc(b1-3)Gal(b1-4)GlcNAc(b1-3)Gal(b1-4)GlcNAc(b1-2)Man(a1-3)[Gal(b1-4)GlcNAc(b1-3)Gal(b1-4)GlcNAc(b1-3)Gal(b1-4)GlcNAc(b1-3)Gal(b1-4)GlcNAc(b1-2)Man(a1-6)]Man(b1-4)GlcNAc(b1-4)[Fuc(a1-6)]GlcNAc
# Summary of the method: as §1
# [18] = biological target: Gal(b1-4)GlcNAc(b1-3)Gal(b1-4)GlcNAc(b1-3)Gal(b1-4)GlcNAc(b1-3)Gal(b1-4)GlcNAc(b1-2)[Gal(b1-4)GlcNAc(b1-3)Gal(b1-4)GlcNAc(b1-3)Gal(b1-4)GlcNAc(b1-3)Gal(b1-4)GlcNAc(b1-6)]Man(a1-6)[Gal(b1-4)GlcNAc(b1-3)Gal(b1-4)GlcNAc(b1-3)Gal(b1-4)GlcNAc(b1-3)Gal(b1-4)GlcNAc(b1-2)Man(a1-3)]Man(b1-4)GlcNAc(b1-4)[Fuc(a1-6)]GlcNAc
# Summary of the method: as §1
# [19] = biological target: Gal(b1-4)GlcNAc(b1-3)Gal(b1-4)GlcNAc(b1-3)Gal(b1-4)GlcNAc(b1-3)Gal(b1-4)GlcNAc(b1-3)Gal(b1-4)GlcNAc(b1-2)Man(a1-3)[Gal(b1-4)GlcNAc(b1-3)Gal(b1-4)GlcNAc(b1-3)Gal(b1-4)GlcNAc(b1-3)Gal(b1-4)GlcNAc(b1-3)Gal(b1-4)GlcNAc(b1-2)Man(a1-6)]Man(b1-4)GlcNAc(b1-4)GlcNAc
# Summary of the method: as §1
# [20] = biological target: Gal(b1-4)GlcNAc(b1-3)Gal(b1-4)GlcNAc(b1-6)[Gal(b1-3)]GalNAc
# Summary of the method: as §1
# [21] = biological target: Gal(b1-4)GlcNAc(b1-3)[Gal(b1-4)GlcNAc(b1-6)]Gal(b1-4)GlcNAc
# Summary of the method: as §1
# [22] = biological target: Gal3S6S(b1-4)GlcNAc
# Summary of the method: as §1
# [23] = biological target: Gal6S(b1-3)GlcNAc6S
# Summary of the method: as §1
# [24] = biological target: Gal6S(b1-4)Glc
# Summary of the method: as §1
# [25] = biological target: GalNAc(b1-4)GlcNAc
# Summary of the method: as §1
# [26] = biological target: GalNAc3S(b1-4)GlcNAc
# Summary of the method: as §1
# [27] = biological target: GalNAc3S(b1-4)GlcNAc3S
# Summary of the method: as §1
# [28] = biological target: GalNAc3S(b1-4)[Fuc(a1-3)]GlcNAc
# Summary of the method: as §1
binder,measurement,setting,value
B1,glycan array binding signal (z-score),[1],-0.532
same,glycan array binding signal (z-score),[2],-0.413
same,glycan array binding signal (z-score),[3],1.21
same,glycan array binding signal (z-score),[4],-0.238
same,glycan array binding signal (z-score),[5],1.77
same,glycan array binding signal (z-score),[6],-0.531
same,glycan array binding signal (z-score),[7],0.037
same,glycan array binding signal (z-score),[8],-0.018
same,glycan array binding signal (z-score),[9],-0.503
same,glycan array binding signal (z-score),[10],-0.23
same,glycan array binding signal (z-score),[11],3.4
same,glycan array binding signal (z-score),[12],0.274
same,glycan array binding signal (z-score),[13],-0.638
same,glycan array binding signal (z-score),[14],1.56
same,glycan array binding signal (z-score),[15],0.732
same,glycan array binding signal (z-score),[16],0.382
same,glycan array binding signal (z-score),[17],-0.08
same,glycan array binding signal (z-score),[18],3.01
same,glycan array binding signal (z-score),[19],2.05
same,glycan array binding signal (z-score),[20],-0.15
same,glycan array binding signal (z-score),[21],0.131
same,glycan array binding signal (z-score),[22],2.12
same,glycan array binding signal (z-score),[23],-0.513
same,glycan array binding signal (z-score),[24],-0.148
same,glycan array binding signal (z-score),[25],-0.125
same,glycan array binding signal (z-score),[26],-0.199
same,glycan array binding signal (z-score),[27],0.153
same,glycan array binding signal (z-score),[28],2.28
